Data: PubChem BioAssay (NCATS)
Inconclusive results are not listed. Activity calls are given as the source filed them. The call rests on the fitted dose curve; in most records, active means well fitted inhibition curve with a large enough effect; inconclusive means small, poorly fitted or top-dose-only effect; inactive means flat fitted curve, though single readings scatter.

system: HEK293; assay: Cytotoxic Profiling of Annotated Libraries Using Quantitative High-Throughput Screening (AID 1296008); settings: Five cell lines viability, CellTiter-Glo ATP luminescence, 48-72 h; max response: hits give low values; further: nearly all actives have a fitted effect of over 60% in size
Summary of the method: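 Cytotoxicity was measured as CellTiter-Glo ATP luminescence, read after 10 min at room temperature. Compound treatment of the cells lasted 48 or 72 hr at 37 degrees Celsius in a qHTS format.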
On the % scale 0 is the no-effect control and ±100 the full control effect; potency means the concentration at half of the fitted maximal effect.

Which Potency does the source give for `CN1CCC(NC(=O)c2cc(-c3c(O)cc(O)cc3Oc3ccc([N+](=O)[O-])cc3)on2)CC1` here?
The Potency was 206 nM (active).

For `COc1ccc(C[C@H]2COC(=O)[C@@H]2Cc2ccc(O[C@@H]3O[C@H](CO)[C@@H](O)[C@H](O)[C@H]3O)c(OC)c2)cc1OC`, which Potency is on record?
The Potency was 1780 nM (active).

Which Potency does the source give for `CCNC(=O)Nc1ccc(-c2nc3c(c(N4CCOCC4C)n2)CCN(C2COC2)C3)cc1` (stereo not given) here?
Its Potency is 1460 nM (active).

`COc1cc2nc(C3CC3)nc(N3CCN(c4ccccc4OC)CC3)c2cc1OC` was tested. Which Potency did it give?
Its Potency is 18400 nM (active).

Which Potency does the source give for `CC(/C=C/C(=O)NO)=C\[C@@H](C)C(=O)c1ccc(N(C)C)cc1` here?
The Potency was 1160 nM (active).

For `CN1CCN(c2ccc(Nc3cc(-c4cccc(-n5ccc6cc(C7CC7)cc(F)c6c5=O)c4CO)cn(C)c3=O)nc2)CC1`, which Potency is on record?
Its Potency is 11600 nM (active).

For `CCc1cc(C(N)=O)ccc1-n1nc(C(C)C)c2c(-n3cnc(-c4cnn(C)c4)c3)ccnc21`, which max response is on record?
Its max response is -117% (inactive).

How did the Potency turn out when `Cc1ccccc1C(C(=O)NC1CCCCC1)N(C(=O)Cn1cnc2ccccc21)c1cccc(F)c1` (stereo not given) was run?
Its Potency is 16400 nM (active).

For `Cc1cc(-c2nc(-c3ccc(OC(F)(F)F)cc3)no2)nn1Cc1ccnc(N2CCN(C3CC3)CC2)c1`, which Potency is on record?
Its Potency is 6.5 nM (active).

How did the max response turn out when `COc1cc(O)cc(OC2OC(CO)C(O)C(O)C2O)c1` (stereo not given) was run?
Its max response is 0.556% (inactive).

How did the Potency turn out when `C1=C/COCc2cc(ccc2OCCN2CCCC2)Nc2nccc(n2)-c2cccc(c2)COC/1` was run?
Its Potency is 2060 nM (active).

How did the Potency turn out when `FC(F)(F)c1ccc(/C=C/c2nc(COc3ccc(CCCCn4ccnn4)cc3)co2)cc1` was run?
Its Potency is 29.1 nM (active).

For `COC(=O)N1CCC(n2ncc3c(N4CCOCC4)nc(-c4ccc(NC(=O)NC5CC5)cc4)nc32)CC1`, which Potency is on record?
The Potency was 291 nM (active).

Which max response does the source give for `C#CCCCn1cc(-c2cccc3c2N[C@H](C)CC(=O)N3)cn1` here?
Its max response is -13.5% (inactive).

`Nc1nc(O)c(C2=C3C(=Nc4ccccc43)C(=O)NCC2)[nH]1` was tested. Which max response did it give?
Its max response is -2.48% (inactive).

With `O=c1cc(NCCCN[C@@H]2CCOc3c(Br)cc(Br)cc32)[nH]c2ccsc12` as the compound, how does the Potency read?
Its Potency is 5800 nM (active).

With `COc1cc(NC(=O)c2cccc(-n3cc(NC(=O)Nc4cccc(C)c4)cn3)c2)cc(OC)c1OC` as the compound, how does the Potency read?
The Potency was 9200 nM (active).

Which max response does the source give for `CN[C@@H]1[C@H](O[C@H]2[C@H](O[C@@H]3[C@@H](O)[C@H](O)[C@@H](N=C(N)N)[C@H](O)[C@H]3N=C(N)N)O[C@@H](C)[C@]2(O)CO)O[C@@H](CO)[C@H](O)[C@H]1O` here?
The max response was -16.2% (inactive).

With `CCOC(=O)c1cnc2ccc(-c3cncc(NS(=O)(=O)c4ccccc4)c3)cn12` as the compound, how does the Potency read?
Its Potency is 1030 nM (active).

Which Potency does the source give for `CC[C@@H](C)Nc1cc(C(=O)NC2CC3CCC(C2)N3c2ccc(C(=O)C3CC3)cn2)c(C)cc1C(N)=O` (stereo not given in full) here?
The Potency was 130 nM (active).

How did the Potency turn out when `CCNC(=O)c1noc(-c2cc(Cl)c(O)cc2O)c1-c1ccc(OC)cc1` was run?
Its Potency is 206 nM (active).

Which Potency does the source give for `Cc1nc2ccc(CN(C)c3ccc(C(=O)NC(CCC(=O)O)C(=O)O)s3)cc2c(=O)[nH]1` (stereo not given) here?
The Potency was 41.1 nM (active).

With `COC(=O)Nc1cc(Nc2cc(NC3CC3)c3ncc(C#N)n3n2)c(Cl)c(N2CCN(C)CC2)c1` as the compound, how does the Potency read?
Its Potency is 1320 nM (active).

Which Potency does the source give for `CCOC(=O)[C@@]1(CCCCCCOc2ccc(Cl)cc2)CO1` here?
The Potency was 8310 nM (active).

`O=C(Cc1cccc(OC(F)(F)F)c1)Nc1ccc(CCCCc2nnc(NC(=O)Cc3ccccn3)s2)nn1` was tested. Which Potency did it give?
Its Potency is 16600 nM (active).

How did the Potency turn out when `O=C(Nc1ccc(Cl)cc1)C1CCCN(C(=O)c2cccc(-c3ccco3)c2)C1` (stereo not given) was run?
The Potency was 18400 nM (active).

Which Potency does the source give for `C=C(C)Cn1c(SCC(=O)c2cccs2)nc2sc3c(c2c1=O)CCCC3` here?
Its Potency is 1640 nM (active).

For `COc1cc(N2CCC(N3CCN(C)CC3)CC2)ccc1Nc1ncc(Cl)c(Nc2ccccc2P(C)(C)=O)n1`, which Potency is on record?
Its Potency is 5800 nM (active).

Which Potency does the source give for `Cc1sc2c(c1C)C(c1ccc(Cl)cc1)=N[C@H](CC(=O)NCCCCNC(=O)COc1cccc3c1C(=O)N([C@H]1CCC(=O)NC1=O)C3=O)c1nnc(C)n1-2` here?
The Potency was 2590 nM (active).

How did the Potency turn out when `COc1c(C)cnc(Cn2cc(C#CCC(C)(C)O)c3c(Cl)nc(N)nc32)c1C` was run?
Its Potency is 51.7 nM (active).

How did the Potency turn out when `Fc1ccc(-c2nc(C3CCNCC3)sc2-c2ccnc(NC3CC3)n2)cc1` was run?
The Potency was 1640 nM (active).

With `COc1ccc(N(C(=O)Nc2c(C)cccc2C)c2cc(Nc3ccc(N4CCN(C)CC4)cc3)ncn2)c(OC)c1` as the compound, how does the Potency read?
The Potency was 14600 nM (active).

How did the Potency turn out when `C/C1=C/CCC2=CC(OC2=O)C(C)(C)/C=C/C1=O` (stereo not given) was run?
The Potency was 1300 nM (active).

`CCCCNc1ncc(C(=O)NCc2ccc(-n3ccnc3)cc2)c(NC2CCC(O)CC2)n1` (stereo not given) was tested. Which Potency did it give?
Its Potency is 7310 nM (active).

`CCCC1(CCC)CCC2(CCN(CCCN(CC)CC)C2)CC1` was tested. Which Potency did it give?
Its Potency is 1840 nM (active).

`CC[C@@H](C)Nc1cc(C(=O)NC2CC3CC[C@@H](C2)N3c2ccc(C(=O)C3CC3)cn2)c(C)cc1C(N)=O` (stereo not given in full) was tested. Which Potency did it give?
Its Potency is 51.7 nM (active).

Which max response does the source give for `CN1CCN(Cc2ccc(NC(=O)Cc3ccc(Oc4cc(NC(=O)C5CC5)ncn4)cc3)cc2C(F)(F)F)CC1` here?
The max response was -105% (inactive).

For `CCc1c[nH]c2ncnc(N3CC[C@](N)(CNC(=O)c4ccc(F)cc4F)C3)c12`, which Potency is on record?
Its Potency is 1160 nM (active).

For `C=CC(=O)Nc1cccc(Nc2nc(Nc3ccc(NC4CN(CCF)C4)cc3OC)ncc2C(F)(F)F)c1`, which Potency is on record?
The Potency was 8200 nM (active).

`C=C(C)C(=O)OC1CC2(C)OC(=CC2=O)C(=C)CC2OC(=O)C(=C)C12` (stereo not given) was tested. Which Potency did it give?
Its Potency is 718 nM (active).
